Results filed as inconclusive are left out. Calls come from the whole dose curve; as a rule, active = well fitted inhibition curve with a large enough effect; inconclusive = small, poorly fitted or top-dose-only effect; inactive = flat fitted curve, though single readings scatter.
The compounds below were run against Luciferin 4-monooxygenase (Photinus pyralis) (UniProt P08659) (assay: Biochemical firefly luciferase enzyme assay for NPC (AID 624030;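 note: purified P. pyralis luciferase at 10 nM with luciferin and ATP substrate; 0% = DMSO and -100% = full luciferase inhibition by PTC124 control; nearly all actives have a fitted effect of over 70% in size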)). Conditions: purified P. pyralis luciferase, luminescence, 5 min; series mostly up to 58.6 µM; activity change, negative = inhibition: at the top concentration.
Sequence of Luciferin 4-monooxygenase (Photinus pyralis) (P08659 whole entry, looked up): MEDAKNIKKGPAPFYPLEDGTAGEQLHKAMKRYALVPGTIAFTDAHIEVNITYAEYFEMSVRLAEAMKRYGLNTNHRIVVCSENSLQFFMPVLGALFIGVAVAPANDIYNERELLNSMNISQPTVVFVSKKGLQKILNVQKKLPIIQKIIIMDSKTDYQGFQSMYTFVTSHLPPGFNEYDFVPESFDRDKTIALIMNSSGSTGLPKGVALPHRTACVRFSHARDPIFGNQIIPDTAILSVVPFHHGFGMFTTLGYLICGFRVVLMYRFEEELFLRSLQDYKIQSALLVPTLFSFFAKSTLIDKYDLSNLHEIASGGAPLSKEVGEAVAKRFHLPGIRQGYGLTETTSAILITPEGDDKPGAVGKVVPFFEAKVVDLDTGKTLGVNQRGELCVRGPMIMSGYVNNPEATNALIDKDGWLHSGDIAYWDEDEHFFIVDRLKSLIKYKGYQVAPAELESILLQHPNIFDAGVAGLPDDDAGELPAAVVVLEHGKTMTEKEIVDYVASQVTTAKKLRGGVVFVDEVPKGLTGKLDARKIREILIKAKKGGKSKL
Outline: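 Direct inhibition of firefly luciferase enzyme (10 nM final, 50 mM Tris Acetate) assessed by luminescence within 5 minutes. Percent activity scaled between DMSO and PTC124 positive control, with concentration-effect curves classified by fit quality and response.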

Activity change, negative = inhibition, inactive:
COCC1=C(C(=O)OC(C)OC(=O)OC(C)C)N2C(=O)C(NC(=O)/C(=N\OC)c3csc(N)n3)C2SC1 (stereo not given) 1.77%
Cc1cccc(C)c1N(CCCc1cccnc1)C(=O)[C@@H](C)N 0.23%
CS(=O)(=O)NC(=O)CCC/C=C\C[C@H]1C(=O)C[C@@H](O)[C@@H]1/C=C/[C@@H](O)COc1ccccc1 -3.59%
COc1ccc2c(C(=S)N(C)CC(=O)O)cccc2c1C(F)(F)F -8.99%
CCC(=O)C(Cc1ccccc1)(Cc1ccccc1)CC(C)N(C)C (stereo not given) 2.41% [at 123 µM]
C(=C1NCCN1)c1cccc2ccccc12 0.0122%
CC(C)N(Cc1ccccc1)C(C)C (tested in a mixture with another compound) 0.335%
CC(C)(C)CC(=O)OCC(=O)[C@@]12OC(C)(C)O[C@@H]1C[C@H]1[C@@H]3CCC4=CC(=O)C=C[C@]4(C)[C@@]3(F)[C@@H](O)C[C@]12C -1.17%
Cc1c(C)c2c(c(C)c1OC(=O)CCC(=O)OCCO)CC[C@](C)(CCC[C@H](C)CCC[C@H](C)CCCC(C)C)O2 4.26%
CC(=O)OC1CCC2(C)C(=CCC3C2CCC2(C)C(C(C)=O)CCC32)C1 (stereo not given) 0.644%
COc1cc2c(cc1OC)[C@@H](Cc1cc(OC)c(OC)c(OC)c1)[N@+](C)(CCCOC(=O)CC/C=C/CCC(=O)OCCC[N@+]1(C)CCc3cc(OC)c(OC)cc3[C@H]1Cc1cc(OC)c(OC)c(OC)c1)CC2 4.86%
CCCCCCC(=O)O[C@@H]1CC[C@H]2[C@@H]3CCc4cc(O)ccc4[C@H]3CC[C@]12C -0.804%
CCCN(CC)[C@@H](CC)C(=O)Nc1c(C)cccc1C -2.8%
CO/N=C1/CC2(CC3CC(C/C=C(/C)CC(C)/C=C\C=C4\COC5C(O)C(C)=CC(C(=O)O3)C45O)O2)OC(/C(C)=C/C(C)C)C1C (stereo not given) -0.66%
CCOC(=O)[C@H](CCc1ccccc1)NC(C)C(=O)N1CC2(CC1C(=O)O)SCCS2 (stereo not given in full) -4.85%

From PubChem BioAssay (NCATS)
